The campaign covered roughly 5,500 compounds. About 2,000 (36%) were called active. Another 18% or so got no clear call; they are omitted. Rule as the data show it: active = normalized growth mostly below about 0.91 (no sharp cut-off); inconclusive = no clear call, values can overlap the other calls; inactive = mostly above about 0.92. Some of the results follow.
Experiment: chemical genetic growth profiling, strain panel (AID 1159580);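 also: tested at 20 µM; growth read once vehicle control cultures reached saturation at 30 °C; 1 = growth at the plate median or of vehicle wells; lower values mean less growth of the strain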
Conditions: growth OD

Measured: normalized growth

Cn1c(=O)[nH]c2nc[nH]c2c1=O
inactive: S. cerevisiae deletion strains, locus YAL021C, strain ccr4, stronger effect = lower value 0.98 | S. cerevisiae deletion strains, locus YAL026C, strain drs2, stronger effect = lower value 1.01 | S. cerevisiae deletion strains, locus YAL030W, strain snc1, stronger effect = lower value 1 | S. cerevisiae deletion strains, locus YBL061C, strain skt5, stronger effect = lower value 0.992 | S. cerevisiae deletion strains, locus YBR009C, strain hhf1, stronger effect = lower value 0.992 | S. cerevisiae deletion strains, locus YBR021W, strain FUR4, stronger effect = lower value 1.01 | S. cerevisiae deletion strains, locus YBR023C, strain chs3, stronger effect = lower value 0.993 | S. cerevisiae deletion strains, locus YBR171W, strain sec66, stronger effect = lower value 0.972 | S. cerevisiae deletion strains, locus YBR229C, strain ROT2, stronger effect = lower value 0.995 | S. cerevisiae deletion strains, locus YBR231C, strain swc5, stronger effect = lower value 0.989 | S. cerevisiae deletion strains, locus YBR279W, strain paf1, stronger effect = lower value 1 | S. cerevisiae deletion strains, locus YCL011C, strain gbp2, stronger effect = lower value 0.996 | S. cerevisiae deletion strains, locus YCL016C, strain dcc1, stronger effect = lower value 0.994 | S. cerevisiae deletion strains, locus YCL029C, strain bik1, stronger effect = lower value 0.992 | S. cerevisiae deletion strains, locus YCL061C, strain MRC1, stronger effect = lower value 0.999 | S. cerevisiae deletion strains, locus YCL069W, strain vba3, stronger effect = lower value 0.993 | S. cerevisiae deletion strains, locus YCR088W, strain abp1, stronger effect = lower value 1.01 | S. cerevisiae deletion strains, locus YDL005C, strain med2, stronger effect = lower value 0.993 | S. cerevisiae deletion strains, locus YDL035C, strain GPR1, stronger effect = lower value 1.01 | S. cerevisiae deletion strains, locus YDL040C, strain nat1, stronger effect = lower value 0.987 | S. cerevisiae deletion strains, locus YDL074C, strain BRE1, stronger effect = lower value 1.04 | S. cerevisiae deletion strains, locus YDL101C, strain DUN1, stronger effect = lower value 1.01 | S. cerevisiae deletion strains, locus YDL134C, strain PPH21, stronger effect = lower value 1 | S. cerevisiae deletion strains, locus YDL185W, strain tfp1, stronger effect = lower value 1.01 | S. cerevisiae deletion strains, locus YDL192W, strain arf1, stronger effect = lower value 0.985 | S. cerevisiae deletion strains, locus YDR001C, strain nth1, stronger effect = lower value 1 | S. cerevisiae deletion strains, locus YDR069C, strain doa4, stronger effect = lower value 1 | S. cerevisiae deletion strains, locus YDR101C, strain arx1, stronger effect = lower value 0.995 | S. cerevisiae deletion strains, locus YDR137W, strain rgp1, stronger effect = lower value 0.976 | S. cerevisiae deletion strains, locus YDR159W, strain sac3, stronger effect = lower value 1.01 | S. cerevisiae deletion strains, locus YDR162C, strain NBP2, stronger effect = lower value 1.03 | S. cerevisiae deletion strains, locus YDR195W, strain ref2 0.966 | S. cerevisiae deletion strains, locus YDR297W, strain sur2, stronger effect = lower value 1 | S. cerevisiae deletion strains, locus YDR318W, strain mcm21, stronger effect = lower value 0.994 | S. cerevisiae deletion strains, locus YDR334W, strain swr1, stronger effect = lower value 0.998 | S. cerevisiae deletion strains, locus YDR335W, strain msn5, stronger effect = lower value 0.987 | S. cerevisiae deletion strains, locus YDR388W, stronger effect = lower value 0.994 | S. cerevisiae deletion strains, locus YDR392W, strain spt3, stronger effect = lower value 0.972 | S. cerevisiae deletion strains, locus YDR502C, strain sam2, stronger effect = lower value 0.997 | S. cerevisiae deletion strains, locus YEL003W, strain gim4, stronger effect = lower value 1.01 | S. cerevisiae deletion strains, locus YEL037C, strain rad23, stronger effect = lower value 0.992 | S. cerevisiae deletion strains, locus YEL061C, strain CIN8 (second series), stronger effect = lower value 0.995 | S. cerevisiae deletion strains, locus YEL061C, strain CIN8, stronger effect = lower value 1 | S. cerevisiae deletion strains, locus YER015W, strain faa2, stronger effect = lower value 1.01 | S. cerevisiae deletion strains, locus YER016W, strain bim1, stronger effect = lower value 0.993 | S. cerevisiae deletion strains, locus YER110C, stronger effect = lower value 1 | S. cerevisiae deletion strains, locus YER111C, strain swi4, stronger effect = lower value 0.99 | S. cerevisiae deletion strains, locus YER155C, strain BEM2 (second series), stronger effect = lower value 0.992 | S. cerevisiae deletion strains, locus YER155C, strain BEM2, stronger effect = lower value 1.01 | S. cerevisiae deletion strains, locus YER167W, strain BCK2, stronger effect = lower value 0.997 | S. cerevisiae deletion strains, locus YFR010W, strain ubp6, stronger effect = lower value 1.01 | S. cerevisiae deletion strains, locus YGL078C, strain dbp3, stronger effect = lower value 1.01 | S. cerevisiae deletion strains, locus YGL086W, strain mad1, stronger effect = lower value 1.01 | S. cerevisiae deletion strains, locus YGL167C, strain pmr1, stronger effect = lower value 1 | S. cerevisiae deletion strains, locus YGL173C, strain kem1, stronger effect = lower value 1.02 | S. cerevisiae deletion strains, locus YGL227W, strain vid30, stronger effect = lower value 1 | S. cerevisiae deletion strains, locus YGL240W, strain doc1, stronger effect = lower value 1.01 | S. cerevisiae deletion strains, locus YGL248W, strain PDE1, stronger effect = lower value 0.996 | S. cerevisiae deletion strains, locus YGL253W, strain hxk2, stronger effect = lower value 1 | S. cerevisiae deletion strains, locus YGR078C, strain PAC10, stronger effect = lower value 1.01 | S. cerevisiae deletion strains, locus YGR135W, strain pre9, stronger effect = lower value 1.01 | S. cerevisiae deletion strains, locus YGR252W, strain gcn5, stronger effect = lower value 1.01 | S. cerevisiae deletion strains, locus YHR013C, strain ard1, stronger effect = lower value 0.989 | S. cerevisiae deletion strains, locus YHR027C, strain rpn1, stronger effect = lower value 1.02 | S. cerevisiae deletion strains, locus YHR030C, strain SLT2, stronger effect = lower value 1.02 | S. cerevisiae deletion strains, locus YHR079C, strain IRE1 (second series), stronger effect = lower value 1 | S. cerevisiae deletion strains, locus YHR094C, strain hxt1, stronger effect = lower value 0.993 | S. cerevisiae deletion strains, locus YHR129C, strain ARP1, stronger effect = lower value 1 | S. cerevisiae deletion strains, locus YHR142W, strain chs7, stronger effect = lower value 0.997 | S. cerevisiae deletion strains, locus YHR200W, strain rpn10, stronger effect = lower value 0.983 | S. cerevisiae deletion strains, locus YIL066C, strain RNR3, stronger effect = lower value 1.01 | S. cerevisiae deletion strains, locus YIL073C, strain SPO22, stronger effect = lower value 1.03 | S. cerevisiae deletion strains, locus YIL125W, strain kgd1, stronger effect = lower value 1 | S. cerevisiae deletion strains, locus YIR030C, strain dcg1, stronger effect = lower value 0.995 | S. cerevisiae deletion strains, locus YJL092W, strain hpr5, stronger effect = lower value 1 | S. cerevisiae deletion strains, locus YJL095W, strain BCK1 (second series), stronger effect = lower value 0.997 | S. cerevisiae deletion strains, locus YJL095W, strain BCK1, stronger effect = lower value 1.03 | S. cerevisiae deletion strains, locus YJL115W, strain asf1, stronger effect = lower value 1.01 | S. cerevisiae deletion strains, locus YJL129C, strain trk1, stronger effect = lower value 1.01 | S. cerevisiae deletion strains, locus YJL134W, strain LCB3, stronger effect = lower value 1.01 | S. cerevisiae deletion strains, locus YJL154C, strain vps35, stronger effect = lower value 0.997 | S. cerevisiae deletion strains, locus YJL164C, strain tpk1, stronger effect = lower value 0.981 | S. cerevisiae deletion strains, locus YJL166W, strain qcr8, stronger effect = lower value 0.995 | S. cerevisiae deletion strains, locus YJL168C, strain set2, stronger effect = lower value 0.994 | S. cerevisiae deletion strains, locus YJL187C, strain SWE1 (second series), stronger effect = lower value 1.01 | S. cerevisiae deletion strains, locus YJL187C, strain SWE1, stronger effect = lower value 1 | S. cerevisiae deletion strains, locus YJR043C, strain POL32, stronger effect = lower value 1.03 | S. cerevisiae deletion strains, locus YJR075W, strain HOC1, stronger effect = lower value 1.01 | S. cerevisiae deletion strains, locus YKL068W, stronger effect = lower value 1 | S. cerevisiae deletion strains, locus YKL085W, strain MDH1 (second series), stronger effect = lower value 1.02 | S. cerevisiae deletion strains, locus YKL085W, strain MDH1, stronger effect = lower value 1.02 | S. cerevisiae deletion strains, locus YKL160W, strain elf1, stronger effect = lower value 0.978 | S. cerevisiae deletion strains, locus YKL190W, strain CNB1, stronger effect = lower value 1.02 | S. cerevisiae deletion strains, locus YKR001C, strain vps1, stronger effect = lower value 1.01 | S. cerevisiae deletion strains, locus YKR026C, strain gcn3, stronger effect = lower value 0.999 | S. cerevisiae deletion strains, locus YKR091W, strain srl3, stronger effect = lower value 0.997 | S. cerevisiae deletion strains, locus YLL001W, strain dnm1, stronger effect = lower value 0.977 | S. cerevisiae deletion strains, locus YLL026W, stronger effect = lower value 1 | S. cerevisiae deletion strains, locus YLL041C, strain sdh2, stronger effect = lower value 0.999 | S. cerevisiae deletion strains, locus YLR027C, strain aat2, stronger effect = lower value 0.991 | S. cerevisiae deletion strains, locus YLR039C, strain RIC1, stronger effect = lower value 1.03 | S. cerevisiae deletion strains, locus YLR058C, strain SHM2, stronger effect = lower value 1.01 | S. cerevisiae deletion strains, locus YLR102C, strain apc9, stronger effect = lower value 1.01 | S. cerevisiae deletion strains, locus YLR221C, strain rsa3, stronger effect = lower value 1.01 | S. cerevisiae deletion strains, locus YLR258W, strain gsy2, stronger effect = lower value 1.01 | S. cerevisiae deletion strains, locus YLR262C, strain YPT6 (second series), stronger effect = lower value 0.979 | S. cerevisiae deletion strains, locus YLR262C, strain YPT6, stronger effect = lower value 1.04 | S. cerevisiae deletion strains, locus YLR268W, strain sec22, stronger effect = lower value 1.01 | S. cerevisiae deletion strains, locus YLR320W, strain mms22, stronger effect = lower value 1 | S. cerevisiae deletion strains, locus YLR330W, strain CHS5, stronger effect = lower value 1 | S. cerevisiae deletion strains, locus YLR342W, strain FKS1 (second series), stronger effect = lower value 1.01 | S. cerevisiae deletion strains, locus YLR342W, strain FKS1, stronger effect = lower value 1 | S. cerevisiae deletion strains, locus YLR357W, strain rsc2, stronger effect = lower value 0.977 | S. cerevisiae deletion strains, locus YLR370C, strain arc18, stronger effect = lower value 0.999 | S. cerevisiae deletion strains, locus YLR371W, strain rom2, stronger effect = lower value 1 | S. cerevisiae deletion strains, locus YLR384C, strain iki3, stronger effect = lower value 1 | S. cerevisiae deletion strains, locus YLR418C, strain cdc73, stronger effect = lower value 1.01 | S. cerevisiae deletion strains, locus YML016C, strain PPZ1, stronger effect = lower value 1 | S. cerevisiae deletion strains, locus YML032C, strain rad52, stronger effect = lower value 0.991 | S. cerevisiae deletion strains, locus YML120C, strain ndi1, stronger effect = lower value 1 | S. cerevisiae deletion strains, locus YML124C, strain tub3, stronger effect = lower value 0.996 | S. cerevisiae deletion strains, locus YMR058W, strain fet3, stronger effect = lower value 1.01 | S. cerevisiae deletion strains, locus YMR078C, strain ctf18, stronger effect = lower value 0.996 | S. cerevisiae deletion strains, locus YMR125W, strain sto1, stronger effect = lower value 0.998 | S. cerevisiae deletion strains, locus YMR129W, stronger effect = lower value 1 | S. cerevisiae deletion strains, locus YMR205C, strain PFK2, stronger effect = lower value 0.998 | S. cerevisiae deletion strains, locus YMR223W, strain ubp8, stronger effect = lower value 0.991 | S. cerevisiae deletion strains, locus YMR231W, strain pep5, stronger effect = lower value 0.967 | S. cerevisiae deletion strains, locus YMR307W, strain GAS1, stronger effect = lower value 1.05 | S. cerevisiae deletion strains, locus YNL067W, strain RPL9B, stronger effect = lower value 1.02 | S. cerevisiae deletion strains, locus YNL071W, strain lat1, stronger effect = lower value 1 | S. cerevisiae deletion strains, locus YNL153C, strain GIM3, stronger effect = lower value 0.998 | S. cerevisiae deletion strains, locus YNL209W, strain ssb2, stronger effect = lower value 0.998 | S. cerevisiae deletion strains, locus YNL233W, strain BNI4, stronger effect = lower value 1.01 | S. cerevisiae deletion strains, locus YNL248C, strain rpa49, stronger effect = lower value 1.01 | S. cerevisiae deletion strains, locus YNL250W, strain rad50, stronger effect = lower value 0.994 | S. cerevisiae deletion strains, locus YNL271C, strain bni1, stronger effect = lower value 1 | S. cerevisiae deletion strains, locus YNL298W, strain CLA4, stronger effect = lower value 0.999 | S. cerevisiae deletion strains, locus YNL307C, strain MCK1, stronger effect = lower value 1 | S. cerevisiae deletion strains, locus YNL322C, strain KRE1 (second series), stronger effect = lower value 1.01 | S. cerevisiae deletion strains, locus YNL322C, strain KRE1, stronger effect = lower value 1.01 | S. cerevisiae deletion strains, locus YNR049C, strain mso1, stronger effect = lower value 1.02 | S. cerevisiae deletion strains, locus YNR052C, strain pop2, stronger effect = lower value 0.996 | S. cerevisiae deletion strains, locus YOL012C, strain htz1 0.704 | S. cerevisiae deletion strains, locus YOL147C, strain pex11, stronger effect = lower value 1.01 | S. cerevisiae deletion strains, locus YOR001W, strain rrp6, stronger effect = lower value 1.02 | S. cerevisiae deletion strains, locus YOR061W, strain CKA2, stronger effect = lower value 1.01 | S. cerevisiae deletion strains, locus YOR069W, strain VPS5, stronger effect = lower value 1.01 | S. cerevisiae deletion strains, locus YOR070C, strain gyp1, stronger effect = lower value 1 | S. cerevisiae deletion strains, locus YOR080W, strain dia2, stronger effect = lower value 1.01 | S. cerevisiae deletion strains, locus YOR083W, strain WHI5, stronger effect = lower value 0.975 | S. cerevisiae deletion strains, locus YOR106W, strain vam3, stronger effect = lower value 1 | S. cerevisiae deletion strains, locus YOR136W, strain idh2, stronger effect = lower value 0.998 | S. cerevisiae deletion strains, locus YOR144C, strain elg1, stronger effect = lower value 0.996 | S. cerevisiae deletion strains, locus YOR184W, strain ser1, stronger effect = lower value 1.02 | S. cerevisiae deletion strains, locus YOR265W, strain rbl2, stronger effect = lower value 0.994 | S. cerevisiae deletion strains, locus YOR270C, strain vph1, stronger effect = lower value 1 | S. cerevisiae deletion strains, locus YOR290C, strain snf2, stronger effect = lower value 0.961 | S. cerevisiae deletion strains, locus YOR316C, strain cot1, stronger effect = lower value 0.992 | S. cerevisiae deletion strains, locus YPL051W, strain arl3, stronger effect = lower value 0.97 | S. cerevisiae deletion strains, locus YPL078C, strain atp4, stronger effect = lower value 0.97 | S. cerevisiae deletion strains, locus YPL106C, strain sse1, stronger effect = lower value 0.994 | S. cerevisiae deletion strains, locus YPL240C, strain hsp82, stronger effect = lower value 0.999 | S. cerevisiae deletion strains, locus YPL241C, strain CIN2, stronger effect = lower value 1.01 | S. cerevisiae deletion strains, locus YPR119W, strain clb2, stronger effect = lower value 0.995 | S. cerevisiae deletion strains, locus YPR141C, strain kar3, stronger effect = lower value 0.997 | S. cerevisiae deletion strains, locus YPR163C, strain tif3, stronger effect = lower value 0.988 | S. cerevisiae deletion strains, locus YPR167C, strain met16, stronger effect = lower value 0.997 | S. cerevisiae deletion strains, strain wtn01, stronger effect = lower value 1.02 | S. cerevisiae strains, strain wild type, stronger effect = lower value 1.01
